In PubChem BioAssay (NCI):
This is part of a sample that, as a whole, favours compounds with a hit. Of some 83,000 tested, about 20% had one in any assay.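 Percent growth is the endpoint: 0 to 100 indicates growth inhibition (40 means 60% inhibition), 0 means no net growth, and negative values indicate cell death.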 The source made the active and inactive calls.

tested on: NCI-H522 lung; experiment: NCI-60 one-dose screen, 48 h (100 = growth as untreated, 0 = no growth, -100 = all killed); details: 10 µM unless noted
Experimental: Growth inhibition of the NCI-H522 human Non-Small Cell Lung tumor cell line is measured as a screen for anti-cancer activity. Cells are grown in 96 well plates and exposed to the test compound for 48 hours. Compounds are tested at a single concentration, which is 10^-5 M for most compounds. The reported endpoint is percent growth (GI% or GIPRCNT), where numbers from 0 - 100% represent growth inhibition, and numbers from -100% - 0 represent cell death. For example, a value of 40 represents 60% growth inhibition. A value of 0 means no net growth occurred over the course of the experiment. A value of -40 indicates 40% of cells at the beginning of the experiment died by the end of the experiment. A value of -100 means all cells are dead at the end of the experiment.
NCI-60 Human Tumor Cell Lines Screen was performed using the standard one-dose NCI protocol, which is described in more detail at https://dtp.cancer.gov/discovery_development/nci-60/default.htm.
Compounds with GIPRCNT values below 10 were considered active. Activity score was based on GIPRCNT using the following formula: […]
Score is 0 for GIPRCNT values of 100 or above, 50 for GIPRCNT values of 0, and 100 for GIPRCNT values of -100.

SMILES	growth
Cn1cc(-c2nonc2-c2c[nH]c3ccccc23)c2ccccc21	-5.43% (active)
CC(O)c1ncc(/C=C2\SC(=S)N(Cc3ccccc3)C2=O)s1 (stereo not given)	5.34% (active)
O=C1OCC2=C1C(c1cccc(C(F)(F)F)c1)c1cc3c(cc1N2CCO)OCO3 (stereo not given)	16.1% (inactive)
Cc1ncc(C(=O)Nc2ccc(CN3CCN(C)CC3)c(C(F)(F)F)c2)cc1C#Cc1cnc(N)c2ccncc12	-79% (active)
C=CCCC(=O)N1C=CC(=O)[C@H](O)[C@@H]1/C=C/c1ccccc1	74.1% [100 µM] (inactive)
COc1ccc2nc3ccccc3c(NCc3ccc(F)cc3)c2c1	18.2% (inactive)
Cc1[nH]c(/C=C/C(=O)c2ccc(C(F)(F)F)c(F)c2)c(C)c1C(=O)NCC(C)C	99.4% (inactive)
N#C/C(=C\c1ccc(Br)cc1)c1cc2ccccc2[nH]1	85% (inactive)
COc1ccc(C2=NN(C(C)=O)C(c3ccc(Oc4ccnc5cc(Cl)ccc45)c(OC)c3)C2)cc1 (stereo not given)	46.8% (inactive)
CCOC(=O)n1cc(-c2nonc2-c2cn(C)c3ccccc23)c2ccccc21	18.4% (inactive)
CCn1cc(C(=O)N/N=C/c2ccc(Br)cc2)c(=O)c2cc(F)c(N3CCNC(C)C3)c(F)c21 (stereo not given)	78.5% (inactive)
O=C(CSc1nc2ccc([N+](=O)[O-])cc2[nH]1)Nc1cccc([N+](=O)[O-])c1	19.8% (inactive)
CCn1cc(C2=C(c3cn(C)c4ncccc34)C(=O)NC2=O)c2cccnc21	83.9% (inactive)
C=CC(C)(O)CC/C=C(\CO)C(=O)OC1C(C)OC(O[C@](C)(C=C)CC/C=C(\CO)C(=O)O[C@H]2C[C@@]3(C(=O)OC4OC(CO)C(O)C(O)C4OC4OC(C)C(OC5OC(CO)C(O)C5O)C(OC5OC(CO)C(O)C(O)C5O)C4O)C(CC2(C)C)C2=CCC4[C@@]5(C)CC[C@H](OC6OC(COC7OC(C)C(O)C(O)C7OC7OCC(O)C(O)C7O)C(O)C(O)C6NC(C)=O)C(C)(C)C5CC[C@@]4(C)[C@]2(C)C[C@H]3O)C(O)C1O (stereo not given in full)	-58.8% (active)
CCCCCCCC/C=C\CCCCCCCCOc1ccccc1CC(=O)NCC[N+]1(C)CCCCC1	38% (inactive)
O=C(CN1CCN(c2cc3c(cc2F)c(=O)c(C(=O)O)cn3C2CC2)CC1)N/N=C/c1ccncc1	96.5% (inactive)
O=C(/C=C/c1cccc(Cl)c1)c1cccc(OCCCCOc2cccc(C(=O)/C=C/c3cccc(Cl)c3)c2)c1	88.7% (inactive)
COc1ccc(-c2nnc(SCC(=O)Nc3ccc(/C(C)=N\O)cc3)n2-c2ccccc2)cc1OC	35.3% (inactive)
COc1ccc(C2=NN(C(=O)c3cc(OC)c(OC)c(OC)c3)C(c3ccc(N(C)C)cc3)C2)cc1 (stereo not given)	-32.4% (active)
O=C(/C=C\c1ccco1)/C=C/c1ccco1	112% (inactive)

SMILES	growth
COc1ccc(/C(C)=C(\c2ccc(OCCN3CCCCCC3)cc2)c2ccc(OC(=O)c3ccccc3)cc2)cc1	68.3% (inactive)
CCN1C(=O)N(CC)C2C1NN=c1s/c(=C\c3ccccc3Br)c(=O)n12 (stereo not given)	0.628% (active)
Cc1ccc(/C=C2\CN(C(=O)C(Cl)Cl)C/C(=C\c3ccc(C)cc3)C2=O)cc1	-37.3% (active)
N#Cc1nc2c(S(=O)(=O)c3ccccc3)c(N)n(Cc3cccnc3)c2nc1C#N	46.8% (inactive)
CC(C)CN1CC(C(=O)Nc2ccc3c(c2)-c2ccccc2C3)CC1=O (stereo not given)	51.3% [50 µM] (inactive)
CC/C=C\C/C=C/C=C1/C(=O)C=C[C@@H]1C/C=C\CCCC(=O)OC	-32.3% (active)
O=C(CSc1nnc2sc(Nc3cccc(Cl)c3)nn12)c1ccc(F)cc1	75.6% (inactive)
COc1cc(/C=C2\CN(S(=O)(=O)c3ccc(C)cc3)C/C(=C\c3cc(CN4CCCCC4)c(O)c(OC)c3)C2=O)cc(CN2CCCCC2)c1O	-58% (active)
COc1cc2c(cc1O)[C@@]1(C)[C@H](c3ccccc3Br)OC(=O)N1CC2	75.5% (inactive)
COc1ccc(/C=C/C(=O)c2ccc(Nc3nc(Nc4ccc(F)cc4)nc(Nc4ccc(Cl)cc4)n3)cc2)cc1	61.9% (inactive)
Cc1cc(C(=O)Nc2cc(Nc3ncccc3-c3ncnc4nc[nH]c34)ccc2F)cc(C(F)(F)F)c1	63.1% (inactive)
O=C(Nc1ccccc1O)c1ccccc1Nc1ccnc(C(F)(F)F)c1	83.9% (inactive)
COCC[C@H]1CCC/C=C/[C@@H]2C[C@H](O)C[C@H]2[C@H](O)/C=C/C(=O)O1	-28.6% (active)
O=C1Nc2ccccc2C2c3cccn3-c3ccccc3N12 (stereo not given)	8.49% (active)
CCN(CC)CCOc1nc2c3ccc(Cl)cc3nn2c2ccccc12	27.9% (inactive)
Cc1ccc(-c2nc(C(Cl)Cl)nc3cc(C)nn23)cc1	4.52% (active)
Cn1cc(-c2nn3cc(-c4ccccc4)nc3s2)c2ccccc21	38.9% (inactive)
CCOC(=O)Nc1nc2ccc(SCC(C)C)cc2s1	4.9% (active)
COc1ccc(C(c2cc(OC)c(OC)c(OC)c2)N2CCCC2)cc1 (stereo not given)	58.5% (inactive)
Cc1[nH]c(C(=O)Nc2ccc(C(N)=O)cc2NC(C)C)c(Cl)c1Cl	79.3% (inactive)
